ATXN viability = Viability Counterscreen for Primary qHTS for Inhibitors of ATXN expression; AID 651635, 2014; Potency, µM (series often up to 56.7 µM), actives largely listed as cytotoxic; S2 cells (HEK-293 line with an ATXN2-luciferase reporter) viability, CellTiter-Fluor protease fluorescence, 24 h; 400,000 tested, 0.49% active; note: potency is the fitted concentration of half-maximal effect; nearly all actives have a fitted effect of over 40% in size
ATXN2 expr inh = Primary qHTS for Inhibitors of ATXN expression | HEK-293 ATXN2-luciferase reporter, luminescence, 24 h | Potency, µM (top dose mostly 57 µM), for inactives: at the top dose activity change, negative = inhibition, actives largely listed as inhibitors | 360,000 tested, 0.72% active | AID 1745845, 2022; note: potency is the fitted concentration of half-maximal effect; % is set by controls: 0 for no effect and ±100 for the full control effect; nearly all actives have a fitted effect of over 55% in size
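qHTS (up to 57 uM final) was run with 24 h compound exposure of reporter cells at 37 °C. Each well was multiplexed: SteadyGlo luminescence measured ATXN2-luciferase expression after a fluorogenic Gly-Phe-AFC viability readout (25 uM final).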
IL1B secr inh = qHTS for Inhibitors of Inflammasome Signaling: IL-1-beta AlphaLISA Primary Screen; THP-1 LPS/ATP IL-1B secretion, AlphaLISA, 16 h; hits give low values; activity change, % at 57.5 µM; 360,000 tested, 4.7% active; AID 743279, 2014; in the data active = activity change below about -50%; inconclusive = mostly about -30% to -49%; note: % is set by controls: 0 for no effect and ±100 for the full control effect
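Secreted IL-1B measured by AlphaLISA bead assay after 16 h compound exposure of THP-1 cells; compounds (final up to 57.5 uM) added 1 h before LPS (250 ng/mL) and ATP (1.25 mM) stimulation; lower signal means less secretion.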
SW480 rerep = A quantitative high throughput screen for small molecules that induce DNA re-replication in SW480 colon adenocarcinoma cells. SW480 DNA re-replication, Hoechst DNA content imaging, 48 h. AID 624297, 2012. Potency, µM (series often up to 46.1 µM), for inactives: at the top dose re-replication activation, actives largely listed as activators. 340,000 tested, 1.8% active; note: potency is the fitted concentration of half-maximal effect; % of control where 0% means no effect; nearly all actives have a fitted effect of over 55% in size
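First, 250 cells per well were seeded. Next, compound or vehicle (23 nL) was pinned in, plates sat 48 hr at 37 C. Finally Hoechst was added for 40 min before fluorescence scanning.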
MCF10A rerep = A quantitative high throughput screen for small molecules that induce DNA re-replication in MCF 10a normal breast cells | 350,000 tested, 2.9% active | MCF 10A DNA re-replication, Hoechst nuclear intensity, 48 h | AID 624296, 2012 | Potency, µM (series often up to 46.1 µM), for inactives: at the highest dose activity, positive = re-replication, most hits filed as activators; note: potency is the fitted concentration of half-maximal effect; % of control where 0% means no effect; nearly all actives have a fitted effect of over 50% in size
PINK1 expr mod = A Quantitative High throughput Screen to Identify Chemical Modulators of PINK1 Expression; PINK1 immunofluorescence, high-content cytometry, 24 h; Potency, µM (highest dose often 76.6 µM), without a hit: top-dose activation (PINK1 increase), hits mostly activators; 410,000 tested, 0.2% active; active = well fitted activation curve with a large enough effect; inconclusive = small, poorly fitted or top-dose-only effect; cell line not stated here; note: potency is the fitted concentration of half-maximal effect; % of control where 0% means no effect; nearly all actives have a fitted effect of over 65% in size
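PINK1 protein level read as immunofluorescence by microplate cytometer in a fixed, stained stable cell line after 24 h exposure to five compound concentrations, with CCCP as control.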
* marks the source's active call; other numbers are inactive results; i = inactive; u = inconclusive; x = no result shown; [ ] = remark or other dose. Rows were chosen to be rich in hits. Some 7.1% of all compounds tested hit in one or more screens of this group. Unless noted, calls come from the whole dose curve; as a rule, active = well fitted curve in the direction sought with a large enough effect; inconclusive = small, poorly fitted or top-dose-only effect, or another doubt; inactive = no such curve, though single readings can be large; an effect the other way counts as inactive or inconclusive.

SMILES	ATXN viability	ATXN2 expr inh	IL1B secr inh	SW480 rerep	MCF10A rerep	PINK1 expr mod
CCOCCCn1c(SCC(=O)Nc2ccc3[nH]c(=O)[nH]c3c2)nc2ccccc2c1=O	i	1%	-54*	-3%	2%	6%
CN(C)c1ccc(/C=C/c2nccc3ccccc23)cc1	x	x	x	x	x	0%
Cc1ncc(CO)c2c1Oc1nc(-c3ccc(F)cc3)nc(SCC(=O)N3CCCCC3)c1C2	i	5%	x	x	x	0%
CCOC(=O)NNc1ccc2nonc2c1[N+](=O)[O-]	i	-33%	-77*	23µM*	12%	1%
CCn1cc(CN2CCCC(C(=O)Nc3ccc(-c4nc5ccccc5[nH]4)cc3)C2)c(C)n1 (configuration not stated)	i	0%	u	1%	0%	1%
COc1c(C=O)c2c(c(OC)c1OC)-c1ccc(OC)c(=O)cc1C(NC(C)=O)CC2 (configuration not stated)	i	-5%	0	0.1µM*	u	6%
COc1ccc2cc(/C=C3\SC(=S)NC3=O)c(N3CCOCC3)nc2c1	u	-10%	-69*	-3%	u	u
CCc1nnc(NS(=O)(=O)c2ccc(NC(=O)CCC(=O)OC)cc2)s1	i	19%	39	-17%	0.58µM*	3%
CCOc1c2c(c(-c3ccc4c(c3)OCO4)c3cc(OC)c(OC)cc13)C(=O)OC2	x	x	x	x	x	14µM*
Cc1ccccc1-c1noc(-c2ccc(N3CCC(C)CC3)c([N+](=O)[O-])c2)n1	i	16%	x	x	x	1%
Cc1ccc(NC(=O)[C@@H](c2ccccc2)N2Cc3ccccc3C2=O)cc1F	i	-12%	x	x	x	2%
COc1cccc(N(CC(=O)NC2CCCCC2)C(=O)c2snc(C(N)=O)c2N)c1	i	-3%	-61*	-5%	6%	1%
O=C(c1ccc(Cl)cc1)C1CCCN(Cc2ccc(Oc3ncccn3)cc2)C1 (configuration not stated)	u	x	-3	u	u	0%
O=C(NCCS(=O)(=O)N1CCN(c2cccc(Cl)c2)CC1)C(c1ccccc1)c1ccccc1	x	x	x	x	x	1%
COc1cc(C2C(C#N)=C(N)Oc3cc(N)ccc32)cc(OC)c1OC (configuration not stated)	u	26%	14	1.2µM*	1.2µM*	18%
COc1ccc(-c2sc(N)nc2-c2ccccc2)cc1	x	x	x	x	x	1%
O=S(=O)(/C(=C\c1ccc(C(F)(F)F)cc1)c1nc2ccccc2[nH]1)c1ccccc1	7.1µM*	5µM*	-96*	2.3µM*	u	-4%
C=CC[C@@H](CC(=O)OC(C)(C)C)C(=O)OC[C@@H]1CCCN1C(=O)[C@@H](CC=C)CC(=O)N(CCO)Cc1ccccc1	u	-24%	-55*	-14%[9.22 µM]	15%	0%
Cc1ccc(NC(=O)c2ccc3c(c2)C(=O)N(CC2CCCO2)C3=O)cc1C (configuration not stated)	i	9%	27	3%	29%	0%
CC[N+](CC)(CC)CC(=O)Nc1ccc(SC(F)F)cc1	i	-25%	-96*	-8%	3%	-2%
CCOc1cc(C(=O)CSc2nnc(CNc3ccc(Cl)cc3)o2)ccc1NC(=O)CC	20µM*	32µM*	-103*	11%	u	-3%
COc1cc(/C=C/C(=O)c2c(O)cc(C)oc2=O)cc(OC)c1O	i	12%	-55*	-1%	2%	2%
Cn1ncc2c(Nc3ccc(Br)cc3)nc(Nc3ccc(Br)cc3)nc21	i	-32%	-101*	8%	u	-2%
O=C(Nc1ccc(F)c(C(F)(F)F)c1)Nc1nnc(-c2ccncc2)s1	x	-12%	x	x	x	x
Cc1oc2c(c1C(=O)c1ccc(Cl)cc1)C(=O)C(=O)c1ccccc1-2	7.1µM*	5.6µM*	4	-4%	7.3µM*	-6%
SMILES	ATXN viability	ATXN2 expr inh	IL1B secr inh	SW480 rerep	MCF10A rerep	PINK1 expr mod
COc1ccc(Cl)cc1NC(=O)Cn1cc(C(=O)c2ccncc2)c(=O)c2cc(C)ccc21	x	x	x	x	x	0%
COc1ccc(CSCCNC(=S)Nc2ccccc2)cc1Cl	u	x	u	-10%	2%	1%
COC(=O)c1nnn(CC(=O)Nc2cccc(OC)c2)c1C(=O)OC	i	6%	-61*	13%	3%	0%
Cc1cc(NC(=O)c2cccs2)n(-c2nc3ccccc3[nH]2)n1	i	-26%	-25	4.6µM*	u	1%
COc1ccc(C)cc1Nc1n[n+](-c2ccccc2)c(-c2ccc(N(C)C)cc2)s1	u	u	-67*	u	u	u
O=C(CCCCCn1c(=O)c2sccc2n(CC(=O)Nc2ccccc2F)c1=O)NCc1ccc2c(c1)OCO2	x	x	x	x	x	1%
N#Cc1cc(C(=O)c2cc(Cl)ccc2O)cn(-c2ccccc2)c1=O	i	1%	12	0%	1%	4%
COc1ccc([C@H]2CC(=O)C=C(c3cc(C=O)ccc3OC)C2)cc1	i	-29%	39	9.2µM*	u	6%
Cc1nc(-c2cccc(NC(=O)c3ccc(-n4cccn4)cc3)c2)cs1	i	-7%	-51*	5%	20%	1%
CCC1CSC(Nc2ccc(C(=O)/C=C/c3cccc(C)c3)cc2)=N1 (configuration not stated)	i	-20%	-87*	u	16µM*	-1%
Cc1cc(-n2c(C)nc3ccccc3c2=O)ccc1NC(=O)c1ccc(C)c([N+](=O)[O-])c1	i	-2%	x	x	x	0%
O=C(CSc1nnc(Cc2cccs2)n1Cc1ccco1)Nc1cc(Cl)cc(Cl)c1	i	-16%	u	-1%	u	-1%
O=C1CC(C(=O)N2CCN(Cc3ccccc3)CC2)CN1Cc1ccccc1 (configuration not stated)	i	3%	0	0%	2%	5%
Cn1c(-c2ccccc2)c(/C=N/NC(=O)c2cccnc2)c2ccccc21	i	60%	-28	u	u	12%
